Structures can show the parent of a compound that is named as a salt. ± gives the standard deviation.

In this experiment the test system is THP-1. Kind of experiment: THP-1 cell loss relative to DMSO control; higher = more host cell loss (toxicity); extreme values may be limits of the assay. Conditions: 10 µM; 4 days; infection: M. tuberculosis H37Rv. On the procedure:
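OICR kinase inhibitor library screened in duplicate at 10 uM against M. tuberculosis-infected THP-1 macrophages, 4 days at 37 C. THP-1 cell loss (cytotoxicity or loss of adherence) was quantified from Hoechst-stained nuclei counts by high-content imaging and normalised to the 1% DMSO control; 100 = complete loss of host cells.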
Compound `OCCC#Cc1nc(-c2ccc(F)cc2)c(-c2ccncc2)n1CCCc1ccccc1` registered a THP-1 cell loss of 66.42 ± 0.12%.
With `COc1cc2ncnc(Nc3ccc(F)c(Cl)c3)c2cc1OCCCN1CCOCC1` [Gefitinib], the THP-1 cell loss came out at 12.5 ± 5.5%.
`CCc1cncnc1N1CCN(Cc2nc3ccc(C(F)(F)F)cc3[nH]2)CC1` showed a THP-1 cell loss of 92.6 ± 10%.
In the case of `Nc1cc(N)c(N)cc1N` [FAK Inhibitor 14] it was 11.9 ± 4%; in that of `CCN(CCCOc1ccc2c(Nc3cc(CC(=O)Nc4cccc(F)c4)[nH]n3)ncnc2c1)CCOP(=O)(O)O`, 7.93 ± 5.5%; in that of `Nc1ncnc2c1c(-c1cccc(OCc3ccccc3)c1)cn2C1CC(CN2CCC2)C1` (stereo not given), 18.9 ± 6%.
As for `CCN(CC)CC1CCN(c2ncc3ncnc(Nc4ccc(F)c(Cl)c4)c3n2)CC1` [BIBU 1361 dihydrochloride], the THP-1 cell loss was determined as 100%.
`CNS(=O)(=O)Nc1nccc(Cc2c(C)c3ccc(Oc4ncccn4)cc3oc2=O)c1F` had a THP-1 cell loss of 100%.
For the compound `Oc1ccc(Nc2nc(-c3ccc(Cl)cc3)cs2)cc1`, the THP-1 cell loss was 100%.
Then `CCN(CC)CCCCNc1ncc2cc(-c3cc(OC)cc(OC)c3)c(NC(=O)NC(C)(C)C)nc2n1`, with 8.25 ± 12%; and `CCCS(=O)(=O)Nc1ccc(F)c(C(=O)c2c[nH]c3ncc(Cl)cc23)c1F`, with 11.5 ± 14%.
For `O=C(O)c1ccc2c(c1)nc(Nc1cccc(Cl)c1)c1ccncc12`, the THP-1 cell loss was 66.8 ± 1.6%.
As for `Cc1ccc(NC(=O)c2ccc(CN3CCN(C)CC3)cc2)cc1Nc1nccc(-c2cccnc2)n1` [Imatinib (free base)], the THP-1 cell loss turned out to be 3.31 ± 4.7%.
`Cc1cc(Nc2cc(C)c(C#N)c(NC(C)CCCC(C)(C)O)n2)n[nH]1` (stereo not given) [TC-A 2317 hydrochloride] displayed a THP-1 cell loss of 19.1 ± 1%.
Take `Cc1cccc(-c2nn(C(=S)Nc3ccccc3)cc2-c2ccnc3ccccc23)n1`: the THP-1 cell loss was determined as 2.37 ± 3.4%.
`Cc1ccc(F)c(NC(=O)Nc2ccc(-c3cccc4[nH]nc(N)c34)cc2)c1` gave a THP-1 cell loss of 84.1 ± 22%.
In the case of `N#C/C(=C(/N)Sc1ccc(N)cc1)c1ccccc1C(F)(F)F` it was 78.2 ± 4.7%.
In the case of `CCOc1cc2ncc(C#N)c(Nc3ccc(OCc4ccccn4)c(Cl)c3)c2cc1NC(=O)/C=C/CN(C)C` [Neratinib] it was 55.4 ± 63%; in that of `Cn1cc(C2=C(c3cn(CCCSC(=N)N)c4ccccc34)C(=O)NC2=O)c2ccccc21` [Ro-31-8220 mesylate], 100%; in that of `NC(=O)c1ccc(-c2nc(-c3ccc4c(c3)OCCO4)c(-c3ccccn3)[nH]2)cc1`, 43.2 ± 50%.
Compound `C=CC(=O)Nc1cc2c(Nc3ccc(F)c(Cl)c3)ncnc2cc1C#CC(C)(C)N1CCN(C)CC1` returned a THP-1 cell loss of 100%.
For the compound `O=C1C(Cl)=C(NCCN2CCOCC2)C(=O)c2ncccc21`, the THP-1 cell loss was determined as 93.7 ± 8.8%.
The compound `O=C1NCCc2[nH]c(-c3ccncc3)cc21` showed a THP-1 cell loss of 100%.
Then `CC(C)[C@H](CO)Nc1nc(Nc2cccc(Cl)c2)c2ncn(C(C)C)c2n1` [Purvalanol A], with 100%.
As to `COc1ccc(C(=O)Nc2sc3c(c2C(N)=O)CCCC3)cc1OC`, the THP-1 cell loss was found to be 100%.
Take `Cn1cc(C2=C(c3ccc(Cl)cc3Cl)C(=O)NC2=O)c2ccccc21`: the THP-1 cell loss amounted to 15.5 ± 22%.
Take `COc1cc2nccc(Oc3ccc(NC(=O)Nc4cc(C)on4)c(Cl)c3)c2cc1OC`: the THP-1 cell loss amounted to 27.4 ± 5%.
`NS(=O)(=O)c1nn2cc(-c3ccccc3)nc2s1`: the THP-1 cell loss was found to be 5.48 ± 7.7%.
For `O=c1cc(N2CCOCC2)oc2c1ccc1ccccc12`, the THP-1 cell loss turned out to be 24.4 ± 6.4%.
For `O=S(=O)(c1cccc2c(Cl)cccc12)N1CCCNCC1` [ML 9 hydrochloride], the THP-1 cell loss came out at 31.1 ± 21%.
The compound `CC(C)(C)c1nc2c3cc[nH]c(=O)c3c3cc(F)ccc3c2[nH]1` [Merck-5] gave a THP-1 cell loss of 46.3 ± 11%.
Consider `O=S(=O)(c1cccc2cnccc12)N1CCCNCC1` [Fasudil HCl], for which the THP-1 cell loss came to 0.204 ± 0.29%.
Take `Cc1csc(-c2nnc(Nc3ccc(Oc4ncccc4-c4ccnc(N)n4)cc3)c3ccccc23)c1`: the THP-1 cell loss worked out at 62.4 ± 53%.
In the case of `COc1cc2nccc(Oc3ccc(NC(=O)C4(C(=O)Nc5ccc(F)cc5)CC4)cc3)c2cc1OC`, the THP-1 cell loss is 83.9 ± 4.8%.
Compound `Cn1cc(-c2cnc3ccc4ccc(CS(=O)(=O)NCc5ccccn5)cc4c(=O)c3c2)cn1` gave a THP-1 cell loss of 52.3 ± 67%.
The compound `C[C@@H](Oc1cc(-n2cnc3ccc(CN4CCN(C)CC4)cc32)sc1C(N)=O)c1ccccc1C(F)(F)F` gave a THP-1 cell loss of 23.7 ± 4.8%.
The compound `O=C(NOCC1CC1)c1cc(Br)c(F)c(F)c1Nc1ccc(I)cc1Cl` registered a THP-1 cell loss of 55.1 ± 9.2%.
`C=CC(=O)Nc1cc2c(Nc3ccc(F)c(Cl)c3)ncnc2cc1OCCCN1CCOCC1` returned a THP-1 cell loss of 100%.
For the compound `NC(=O)c1ccc(-c2nc(-c3ccccn3)c(-c3ccc4c(c3)OCO4)[nH]2)cc1`, the THP-1 cell loss was determined as 0.126 ± 0.18%.
Then `C/C(=N\N=C(N)N)c1ccc(NC(=O)c2cc3cccc([N+](=O)[O-])c3[nH]2)cc1`, with 0%.
